Our source for the IC50 and outcome values is PubChem BioAssay.

Records with an inconclusive call do not appear. The source made the active and inactive calls. No cut-off is given here; in the data, nearly all actives have IC50 up to about 30 µM.

This assay is described as follows: SU-DIPG-XXV glioma cell viability, MIPE5.0 library, qHTS (AID 1347068).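 For IC50: cells exposed to compound for 48 hours before viability readout.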
What is called IC50 is the concentration at which inhibition is half-maximal. As for `O[C@@H](COc1cccc2ncccc12)CN1CCN(C2c3ccccc3[C@@H]3[C@H](c4ccccc42)C3(F)F)CC1` (stereo partly drawn), the IC50 was 18.6 µM (active).

Regarding `NCc1c[nH]c(=S)n1[C@H]1CCc2c(F)cc(F)cc2C1`, the result was inactive.

As for `C#CCN(C)CC1=Cc2ccccc2Oc2ccccc21`, the compound was classed as inactive.

In the case of `Cc1cc(Nc2cc(CN3CCOCC3)c3nc(C)c(Cc4ccc(Cl)cc4F)n3n2)n[nH]1`, the IC50 is 8.33 µM (active).

On to `COc1cc(F)c(C(C)C)cc1-c1ccc(C(F)(F)F)cc1CN1C(=O)O[C@H](c2cc(C(F)(F)F)cc(C(F)(F)F)c2)[C@@H]1C`, for which the compound was called inactive.

With `COc1cc(C(C)C)c(Oc2cnc(NC(CO)CO)nc2N)cc1I`, the outcome was inactive.

In the case of `CC1=C[C@@H]2[C@H]([C@@H](O)C[C@@]3(C)[C@H]2C[C@@H](C)[C@]3(O)C(=O)CO)[C@@]2(C)Cc3cnn(-c4ccccc4)c3C=C12`, the half-inhibitory concentration (IC50) is 16.6 µM (active).

For the compound `CCN(CC)CCCCNc1ncc2c(n1)N(C)C(=O)N(c1c(Cl)c(OC)cc(OC)c1Cl)C2`, the IC50 was 7.42 µM (active).

For the compound `COc1ccccc1[C@H](c1cccc2ccccc12)[C@@](C)(C#N)C(=O)N1CCC(c2cccc(C(F)(F)F)c2)CC1`, the outcome was inactive.

As to `CC1(C)CNc2cc(NC(=O)c3cccnc3NCc3ccncc3)ccc21`, the result was inactive.

In the case of `O=C(Nc1ccccc1-c1cn2c(CN3CCNCC3)csc2n1)c1cnc2ccccc2n1`, the half-inhibitory concentration (IC50) was 10.5 µM (active).

Turning to `COc1cc(C)c(Sc2cnc(NC(=O)c3ccc(CNC(C)C(C)C)cc3)s2)cc1C(=O)N1CCN(C(C)=O)CC1` (stereo not drawn), the 50% inhibitory concentration (IC50) was 14.8 µM (active).

For the compound `CC(C)C[C@@H](N)[C@H](O)C(=O)N[C@H](C(=O)N[C@H](C(=O)N[C@@H](CC(=O)O)C(=O)O)C(C)C)C(C)C`, the result was inactive.
